The full list was thinned out, with hits kept by preference.
Tg IFNy HTS: T. gondii growth inhibition under IFN-gamma; Toxoplasma gondii growth in IFN-gamma-treated host cells; active compounds read low; activity change, negative = inhibition, % (test concentration not listed); hit rate 3.8% among 69,000; in the data active means activity change below about -70%, passing the limit was not always enough;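 further: host cells are HeLa cells infected with Toxoplasma gondii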
* marks the source's active call; other numbers are inactive results; ! = not active in a repeat.

SMILES	Tg IFNy HTS
O=C1N(Cc2ccccn2)C(=O)C2(CCN(C3Cc4ccccc4C3)CC2)N1Cc1ccccc1	12.0
c1cnc2c(c1)ccc1cccnc12	-96.2*
NC(=O)C1(N2CCCCC2)CCN(c2ccc(NC(=O)c3cccc(Cl)c3)cc2C(=O)O)CC1	3.9
O=C1NCC[C@]12CN(C1CCOC1)C[C@H]2c1ccccc1 (some centres undefined)	-3.1
CCOC(=O)c1noc2nc(C)n(Cc3nc(-c4cccc(Br)c4)oc3C)c(=O)c12	44.1
Cc1ccc(-c2nc(Cn3nnc(C(=O)Nc4cc(C)cc(C)c4)c3C)c(C)o2)cc1	-48.8
COCC1CN(C(=O)COc2ccccc2)Cc2ncn(C)c21 (centres undefined)	-2.5
O=C(O)c1ccc(NS(=O)(=O)c2cccc(C(=O)O)c2)cc1	-4.1
O=C(Cc1cc(Br)sc1Br)Nc1cccc(C(F)(F)F)c1	-65.1
Cn1nc(-c2ccc(S(N)(=O)=O)s2)cc1C(F)(F)F	23.5
CCOC(=O)c1ccccc1NC(=O)N1CCN2CCN(C)C(=O)C2C1 (centres undefined)	-0.1
COc1ccccc1CNc1nc(-c2nnc(-c3cccc(C)c3)o2)nc2ccccc12	-89.8*
O=C(N/C=C/c1ccsc1)Sc1cc(C(F)(F)F)cc(C(F)(F)F)c1	48.1
Cc1ccc(CSc2nnc3c(n2)[nH]c2ccc(Br)cc23)cc1	-79.5*
Cc1ccc(-c2nc(C)c(CCNC(=O)C(=O)Nc3ccc4c(c3)OCCO4)s2)cc1	-37.5
CN1CCCC(CN2CCN(Cc3cc4n(n3)CCNC4)CC2)C1 (centres undefined)	-0.2
O=c1[nH]ccc2c1c(=O)[nH]c1ccccc12	-99.9*
Cc1nc(C)n(CCCn2cc(-c3ccnc4ccccc34)nn2)n1	1.3
COc1ccccc1NC(=O)Cn1c(C)nc2ccc(NC(=O)c3ccco3)cc2c1=O	-1.8
Cn1ccc2c(-c3cc(N)nc(N4CCOCC4)n3)ccnc21	-16.9
COc1ccc(S(=O)(=O)NCCc2sc(-c3cccc(F)c3)nc2C)cc1F	37.1
CNC(=O)c1ccccc1Nc1nc(Nc2ccc3c(c2OC)CCC[C@H](N2CCN(CCO)CC2)C3)ncc1Cl	-75.4*
CCN(CC)C(=O)C1CCCN(c2nccc(CCC(F)(F)F)n2)C1 (centres undefined)	-11.8
O=C(Nc1cccc(Cl)c1)N[C@H]1CC[C@@H](CCn2cc(Cc3ccccc3)nn2)O[C@@H]1CO	-41.4
Cc1noc(C)c1C(=O)NCc1ccc2c(c1)OCO2	-39.7
SMILES	Tg IFNy HTS
O=C(O)c1ccc(OCc2ccccc2)cc1	-2.9
CC(C)CCN1C2(CCN(Cc3nccs3)C2)c2ccccc2S1(=O)=O (centres undefined)	-95.9*
Cc1ccc(-c2nc(C)c(CCNC(=O)C(=O)Nc3ccc(F)cc3F)s2)cc1	21.5
CCCc1cc(=O)[nH]c(SCC(=O)N2CCN(c3ccccc3OC)CC2)n1	27.4
CCn1ncnc1CN1CCC(c2n[nH]c(=O)n2Cc2ccccc2)CC1	22.5
O=C(Nc1ccc(F)cc1)N1C[C@@H]2[C@H](c3ccccc31)[C@H](CO)N2Cc1ccccc1Cl	37.4
CN(Cc1nc(-c2ccccc2)no1)C(=O)c1ccc(CO)o1	10.9
CC(C)c1nnc(NC(=O)COc2ccc3c(c2)OCO3)s1	-84.6*
Clc1ccc(-c2nc(C34CC5CC(CC(C5)C3)C4)cs2)cc1	67.6
CCC(C)NC(=O)Cn1c(=O)c(S(=O)(=O)c2ccccc2)cc2ccccc21 (centres undefined)	-18.6
CCOCCCNC(=O)c1nc(-c2cccc(F)c2)n2c1CCCCC2	100.0
COc1cccc(-c2nc3c(s2)CN(S(=O)(=O)c2ccc(OC)c(OC)c2)CC3)c1	-20.1
Cc1cc(C)c2c(c1)[C@@H](N(Cc1cc(C(F)(F)F)cc(C(F)(F)F)c1)c1nnn(C)n1)CCCN2CC1CCC(C(=O)O)CC1 (some centres undefined)	-80.9*
Cc1nc(C2CC2)ncc1C(=O)N1CCC(Cc2cccc(C(=O)O)c2)CC1	-6.4
O=C(c1ccccn1)N1CC2CN(C(=O)c3cscn3)CC2C1 (centres undefined)	11.8
CN1C(=O)c2cc(NC(=O)c3ccc(C(F)(F)F)cc3)ccc2OC[C@@H]2O[C@@H](CC(=O)NCc3ccc4c(c3)OCO4)CC[C@@H]21	-81.7*
O=C(NCCc1csc2c1CCCC2)c1cn(CC2CCCNC2)nn1 (centres undefined)	-78.4*
CCCNC(=O)N(C)C[C@@H]1Oc2cc(C#C[C@H](C)O)ccc2S(=O)(=O)N([C@H](C)CO)C[C@H]1C	-69.9
Cc1cccc(CN2CCOCC3(CCN(c4ccccn4)C3)C2)n1 (centres undefined)	-42.8
Cc1nc(-c2cc(NCc3ccccn3)nc3[nH]ccc23)cc(C(C)C)n1	125.3
CC(C)c1nccn1-c1cccc(C2CCCN(S(=O)(=O)N(C)C)C2)n1 (centres undefined)	-15.3
Cc1cc(Nc2ccc(NC(=O)c3ccc(Nc4ccnc5ccccc45)cc3)cc2)nc(N)n1	-78.1*
CC1CCN(C(=O)c2nc(-c3cccc(F)c3)n3c2CCCCC3)CC1	-58.8
O=C1c2cccc3cccc(c23)C(=O)N1CCO	-26.9
Cc1cccc(S(=O)(=O)N2CCc3nc(-c4cnn(C)c4)nc(NC4CC4)c3C2)c1	-93.6*
SMILES	Tg IFNy HTS
COc1ccc([C@H]2C/C=C\C[C@@H](c3ccc4c(c3)OCO4)NC(=O)CCC(=O)N2)c(OC)c1	-51.6
CC(C)c1ccc(S(=O)(=O)c2cnc(N3CCC(C(N)=O)(N4CCCCC4)CC3)nc2N)cc1	26.9
CC(=O)SC1CC2=CC(=O)CCC2(C)C2CCC3(C)C(CCC34CCC(=O)O4)C12 (centres undefined)	-24.8
CCC(=O)Nc1ccc(OCC(=O)N(C)C(C)c2ccon2)cc1 (centres undefined)	58.3
COc1ccc2c(c1)NC1(CCN(C(=O)Cc3ccc(F)cc3)CC1)c1cccn1-2	-83.7*
Cc1cccc(NC(=O)Cn2ncc3c(N4CCC(C)CC4)ncnc32)c1	131.8
C=CCN1CCN(C(=O)NCc2cccnc2)Cc2ccc(C)nc21	4.1
CCOC(=O)c1nc(Nc2ccc(OC)c(OC)c2)c2ccccc2n1	17.9
Cc1ccc2cc(C3(O)CCN(C(=O)c4sccc4N)CC3)ccc2n1	151.5
CCc1ccccc1OC[C@@H](O)CN[C@H]1CCCc2ccccc21	-80.5*!
CN1CCN(Cc2noc(C3CCOC(C)(C)C3)n2)CC1 (centres undefined)	11.3
OCC1OC(n2cnc3c(NC4CCCC4)nc(Cl)nc32)C(O)C1O (centres undefined)	2.4
O=C1CC2(CCN(S(=O)(=O)Cc3ccccc3)C2)CN1c1cccc(F)c1 (centres undefined)	-49.7
Cc1ccc(Nc2nc(C(=O)Nc3ccc(Cl)cc3)nc3ccccc23)cc1	43.6
Cc1ccc(-c2nc(-c3noc4ccc(C(=O)Cc5ccccn5)cc34)co2)cc1	45.3
CC1CCN(CC(C)(C)NC(=O)c2cc(-c3ccncc3)c3cnccc3n2)CC1	-14.0
CCS(=O)(=O)N1CCC[C@]2(C[C@@H](OCc3ccncc3)CO2)C1	5.8
COCc1nnc(NC(=O)CC2C(=O)NCCN2C2CCCC2)s1 (centres undefined)	5.5
COc1cc(OC)nc(/C=C/c2ccccc2)n1	-12.9
O=C(CC(SC(=O)c1ccccc1)c1ccc(Cl)cc1)c1ccccc1 (centres undefined)	49.8
Nc1ncn([C@@H]2O[C@H](CO)[C@@H](O)[C@H]2O)c(=O)n1	-40.6
C[C@@H]1CN([C@H](C)CO)C(=O)c2ccccc2-c2ccccc2CO[C@H]1CN(C)C(=O)Nc1cccc(C(F)(F)F)c1	-37.1
COc1ccc(Cl)cc1C(=O)Nc1ccc2c(c1)CCC(=O)N2C	43.5
CN(C)C(=O)N1Cc2nc(C(=O)NCc3cccc(F)c3)oc2C1	7.2
COc1ccc(-c2nnn(CC(=O)Nc3ccc(C)cc3)n2)cc1	-96.8*

Bioassay records: PubChem BioAssay, Broad Institute
